Measurements as given in PubChem BioAssay AID1159580 (chemical genetic matrix, 2015).
Among all 5,500 compounds or so, about 2,000 (36%) were called active. About 18% were inconclusive and are not listed. The list shows a part of the results. Values without a mark were called inactive. No stated cut-off is given here; in the data, active means normalized growth mostly below about 0.91 (no sharp cut-off); inconclusive means no clear call, values can overlap the other calls; inactive means mostly above about 0.92.

Assay: chemical genetic growth profiling, strain panel (AID 1159580);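 further: tested at 20 µM; growth read once vehicle control cultures reached saturation at 30 °C; 1 = growth at the plate median or of vehicle wells; lower values mean less growth of the strain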
Settings: S. cerevisiae deletion strains, growth OD
[1] = locus YDL101C, strain DUN1, hits give low values
[2] = locus YHR030C, strain SLT2, hits give low values
[3] = locus YAR019C, strain CDC15, hits give low values
[4] = locus YBL105C, strain PKC1, hits give low values
[5] = locus YBR135W, strain CKS1, hits give low values
[6] = locus YBR136W, strain MEC1, hits give low values
[7] = locus YBR160W, strain CDC28, hits give low values
[8] = locus YDL017W, strain CDC7, hits give low values
[9] = locus YDL028C, strain MPS1, hits give low values
[10] = locus YDL108W, strain KIN28, hits give low values
[11] = locus YDL132W, strain cdc53, hits give low values
[12] = locus YDL214C, strain PRR2, hits give low values
[13] = locus YDR052C, strain DBF4, hits give low values
[14] = locus YDR054C, strain cdc34, hits give low values
[15] = locus YDR226W, strain ADK1, hits give low values
[16] = locus YDR477W, strain SNF1, hits give low values
[17] = locus YER123W, strain YCK3, hits give low values
[18] = locus YER133W, strain GLC7, hits give low values
[19] = locus YFL009W, strain cdc4, hits give low values
[20] = locus YFL029C, strain CAK1, hits give low values
[21] = locus YFR003C, strain YPI1, hits give low values
[22] = locus YFR019W, strain FAB1, hits give low values
[23] = locus YFR028C, strain CDC14, hits give low values
[24] = locus YGR040W, strain KSS1, hits give low values
[25] = locus YGR052W, strain FMP48, hits give low values
[26] = locus YGR092W, strain DBF2, hits give low values
[27] = locus YHR079C, strain IRE1, hits give low values
[28] = locus YHR082C, strain KSP1, hits give low values
[29] = locus YHR205W, strain SCH9, hits give low values
[30] = locus YIL147C, strain SLN1, hits give low values
[31] = locus YJL095W, strain BCK1, hits give low values
[32] = locus YJL128C, strain PBS2, hits give low values
[33] = locus YJL157C, strain FAR1, hits give low values
[34] = locus YJR016C, strain ILV3, hits give low values
[35] = locus YJR066W, strain TOR1 (second series), hits give low values
[36] = locus YJR066W, strain TOR1, hits give low values
[37] = locus YKL048C, strain ELM1, hits give low values
[38] = locus YKL067W, strain YNK1, hits give low values
[39] = locus YKL101W, strain HSL1, hits give low values
[40] = locus YKL193C, strain SDS22, hits give low values
[41] = locus YKL203C, strain TOR2, hits give low values
[42] = locus YLR113W, strain HOG1, hits give low values
[43] = locus YLR133W, strain CKI1, hits give low values
[44] = locus YLR403W, strain SFP1, hits give low values
[45] = locus YML070W, strain DAK1, hits give low values
[46] = locus YMR001C, strain CDC5, hits give low values
[47] = locus YMR205C, strain PFK2 (second series), hits give low values
[48] = locus YMR277W, strain FCP1, hits give low values
[49] = locus YNL006W, strain LST8, hits give low values
[50] = locus YNL020C, strain ARK1, hits give low values
[51] = locus YNL161W, strain CBK1, hits give low values
[52] = locus YNL183C, strain NPR1, hits give low values
[53] = locus YNL207W, strain RIO2, hits give low values
[54] = locus YNL222W, strain SSU72, hits give low values
[55] = locus YNL307C, strain MCK1 (second series), hits give low values
[56] = locus YOL078W, strain AVO1, hits give low values
[57] = locus YOL136C, strain PFK27, hits give low values
[58] = locus YOR061W, strain CKA2, hits give low values
[59] = locus YOR119C, strain RIO1, hits give low values
[60] = locus YOR231W, strain MKK1, hits give low values
[61] = locus YOR329C, strain SCD5, hits give low values
[62] = locus YPL031C, strain PHO85, hits give low values
[63] = locus YPL153C, strain RAD53, hits give low values
[64] = locus YPL204W, strain HRR25, hits give low values
[65] = locus YPL209C, strain IPL1, hits give low values
[66] = locus YPL256C, strain CLN2, hits give low values
[67] = locus YPR025C, strain CCL1, hits give low values
[68] = locus YPR106W, strain ISR1, hits give low values
[69] = locus YPR111W, strain DBF20, hits give low values
[70] = strain NNK1, hits give low values
[71] = strain TSCII, hits give low values

For `Cc1c(Cl)cccc1NC(=S)Nc1ccc(Cl)cc1C(=O)c1ccccc1`, the normalized growth (locus YAL013W, strain DEP1, hits give low values) was 0.999, the normalized growth (locus YBR229C, strain ROT2, hits give low values) was 0.991 and the normalized growth (locus YCL061C, strain MRC1, hits give low values) was 0.985. It also gave a normalized growth [1] of 0.993, a normalized growth (locus YDR150W, strain NUM1, hits give low values) of 0.987 and a normalized growth (locus YEL061C, strain CIN8, hits give low values) of 1. For the same molecule, the normalized growth (locus YGR078C, strain PAC10, hits give low values) was 0.968, the normalized growth [2] was 0.894 and the normalized growth (locus YHR087W, strain rtc3, hits give low values) was 0.99. It also gave a normalized growth (locus YJR043C, strain POL32, hits give low values) of 0.989, a normalized growth (locus YJR075W, strain HOC1, hits give low values) of 0.971 and a normalized growth (locus YLR039C, strain RIC1, hits give low values) of 0.907. It also gave a normalized growth (locus YLR058C, strain SHM2 (second series), hits give low values) of 1.01, a normalized growth (locus YLR085C, strain ARP6, hits give low values) of 0.969 and a normalized growth (locus YLR262C, strain YPT6, hits give low values) of 0.946. It also gave a normalized growth (locus YML094W, strain GIM5, hits give low values) of 0.98, a normalized growth (locus YMR219W, strain ESC1, hits give low values) of 0.991 and a normalized growth (locus YMR263W, strain SAP30, hits give low values) of 0.993. The normalized growth (locus YMR307W, strain GAS1, hits give low values) was 0.924, the normalized growth (locus YNL153C, strain GIM3, hits give low values) was 0.984 and the normalized growth (locus YNL298W, strain CLA4 (second series), hits give low values) was 0.987. It also gave a normalized growth (locus YNL322C, strain KRE1, hits give low values) of 0.986, a normalized growth (locus YNR030W, strain Alg12, hits give low values) of 0.969 and a normalized growth (locus YPL055C, strain LGE1, hits give low values) of 0.98. It also gave a normalized growth (locus YPL241C, strain CIN2, hits give low values) of 0.969 and a normalized growth (locus YPR135W, strain CTF4, hits give low values) of 0.956.

`Cc1cc(Cl)ccc1NC(=S)NNC(=S)Nc1ccc(F)cc1` showed a normalized growth [3] of 0.968, a normalized growth [4] of 0.974 and a normalized growth [5] of 0.972. It also gave a normalized growth [6] of 0.97, a normalized growth [7] of 0.966 and a normalized growth [8] of 0.975. It also gave a normalized growth [9] of 0.969, a normalized growth [1] of 0.973 and a normalized growth [10] of 0.97. The normalized growth [11] was 0.966, the normalized growth [12] was 0.943 and the normalized growth [13] was 0.968. The normalized growth [14] was 0.943, the normalized growth [15] was 0.971 and the normalized growth [16] was 0.898. The normalized growth [17] was 0.878, the normalized growth [18] was 0.925 and the normalized growth [19] was 0.964. It also gave a normalized growth [20] of 0.965, a normalized growth [21] of 0.957 and a normalized growth [22] of 0.964. It also gave a normalized growth [23] of 0.956, a normalized growth [24] of 0.912 and a normalized growth [25] of 1.04. For the same molecule, the normalized growth [26] was 0.863, the normalized growth [2] was 0.763 (active) and the normalized growth [27] was 0.902. The normalized growth [28] was 0.986, the normalized growth [29] was 0.914 and the normalized growth [30] was 0.964. For the same molecule, the normalized growth [31] was 0.869, the normalized growth [32] was 0.93 and the normalized growth [33] was 0.919. For the same molecule, the normalized growth [34] was 0.96, the normalized growth [35] was 0.911 and the normalized growth [36] was 0.917. The normalized growth [37] was 0.97, the normalized growth [38] was 0.916 and the normalized growth [39] was 0.935. The normalized growth [40] was 0.964, the normalized growth [41] was 0.954 and the normalized growth [42] was 0.929. The normalized growth [43] was 0.926, the normalized growth [44] was 0.896 and the normalized growth [45] was 0.928. It also gave a normalized growth [46] of 0.965, a normalized growth [47] of 0.939 and a normalized growth [48] of 0.95. The normalized growth [49] was 0.964, the normalized growth [50] was 0.921 and the normalized growth [51] was 0.973. It also gave a normalized growth [52] of 0.923, a normalized growth [53] of 0.961 and a normalized growth [54] of 0.972. The normalized growth [55] was 0.9, the normalized growth [56] was 0.957 and the normalized growth [57] was 0.916. The normalized growth [58] was 0.937, the normalized growth [59] was 0.977 and the normalized growth [60] was 0.924. It also gave a normalized growth [61] of 0.972, a normalized growth [62] of 0.899 and a normalized growth [63] of 0.884. The normalized growth [64] was 0.861, the normalized growth [65] was 0.969 and the normalized growth [66] was 0.904. It also gave a normalized growth [67] of 0.973, a normalized growth [68] of 0.971 and a normalized growth [69] of 0.969. It also gave a normalized growth [70] of 0.96 and a normalized growth [71] of 0.966.

For `CCOC(=O)/C(=N/Nc1c(Cl)cccc1Cl)c1csc(N)n1`, the normalized growth [3] was 0.968, the normalized growth [4] was 0.982 and the normalized growth [5] was 0.973. The normalized growth [6] was 0.972, the normalized growth [7] was 0.984 and the normalized growth [8] was 0.98. For the same molecule, the normalized growth [9] was 0.975, the normalized growth [1] was 0.986 and the normalized growth [10] was 0.97. The normalized growth [11] was 0.971, the normalized growth [12] was 0.89 and the normalized growth [13] was 0.973. It also gave a normalized growth [14] of 0.996, a normalized growth [15] of 0.973 and a normalized growth [16] of 0.864. The normalized growth [17] was 0.906, the normalized growth [18] was 0.868 and the normalized growth [19] was 0.959. It also gave a normalized growth [20] of 0.966, a normalized growth [21] of 0.97 and a normalized growth [22] of 0.971. It also gave a normalized growth [23] of 0.968, a normalized growth [24] of 0.884 and a normalized growth [25] of 0.933. For the same molecule, the normalized growth [26] was 0.834, the normalized growth [2] was 0.69 (active) and the normalized growth [27] was 0.837. For the same molecule, the normalized growth [28] was 0.973, the normalized growth [29] was 0.994 and the normalized growth [30] was 0.968. It also gave a normalized growth [31] of 0.873, a normalized growth [32] of 0.995 and a normalized growth [33] of 0.864. The normalized growth [34] was 0.976, the normalized growth [35] was 0.868 and the normalized growth [36] was 0.906. It also gave a normalized growth [37] of 0.986, a normalized growth [38] of 0.892 and a normalized growth [39] of 0.918. For the same molecule, the normalized growth [40] was 0.976, the normalized growth [41] was 0.921 and the normalized growth [42] was 0.801 (active). For the same molecule, the normalized growth [43] was 0.913, the normalized growth [44] was 0.864 and the normalized growth [45] was 0.889. The normalized growth [46] was 0.976, the normalized growth [47] was 0.925 and the normalized growth [48] was 0.975. The normalized growth [49] was 0.968, the normalized growth [50] was 0.904 and the normalized growth [51] was 0.969. For the same molecule, the normalized growth [52] was 0.91, the normalized growth [53] was 0.947 and the normalized growth [54] was 0.969. The normalized growth [55] was 0.898, the normalized growth [56] was 0.978 and the normalized growth [57] was 0.893. For the same molecule, the normalized growth [58] was 0.906, the normalized growth [59] was 0.975 and the normalized growth [60] was 0.864. It also gave a normalized growth [61] of 0.975, a normalized growth [62] of 0.852 and a normalized growth [63] of 0.858. For the same molecule, the normalized growth [64] was 0.805, the normalized growth [65] was 0.973 and the normalized growth [66] was 0.859 (active). For the same molecule, the normalized growth [67] was 0.976, the normalized growth [68] was 0.966 and the normalized growth [69] was 0.947. For the same molecule, the normalized growth [70] was 0.97 and the normalized growth [71] was 0.963.
